This passage reports Potency results from ChEMBL document CHEMBL1201862, “PubChem BioAssay data set” (2004).

The species entered for the experiment is Homo sapiens. Nature of the experiment: Quantitative High-Throughput Screen for Compounds Blocking the Interaction Between CBF-beta and RUNX1 for the Treatment of Acute Myeloid Leukemia: Summary. [Related pubchem assays (depositor defined):AID1477, AID504370, AID504374, AID504375]. Format: functional.
Regarding `c1coc(-c2ccnc3ncnn23)c1`, the Potency is 0.1 µM (active).
The figure for `N[C@@H](CCCCNC(=O)CCCC[C@@H]1SC[C@H]2NC(=O)N[C@H]12)C(=O)O` is 0.398 µM (active); for `CN1CCCN(C(=O)/C=C/c2ccc(Cl)cc2Cl)CC1` it is 0.126 µM (active).
Take `COC(=O)c1ccc(C)c(-n2c(C)cc(C=O)c2C)c1`: the Potency is 0.112 µM (active).
For the molecule `CCOc1ccc(CN(C)CC(=O)Nc2cc(C)c(C)cc2[N+](=O)[O-])cc1.CN(C)C=O`, the Potency is 0.141 µM (active).
Regarding `COc1cc([N+](=O)[O-])cc(/C=N/NC(=O)c2ccc(C)nc2)c1O`, the Potency is 0.141 µM (active).
`O=C1C2C3C=CC(C4CC34)C2C(=O)N1/N=C/c1cccs1` (stereo not given): the Potency is 0.112 µM (active).
In the case of `NNc1nc2cccnc2n(CCNc2ncc(C(F)(F)F)cc2Cl)c1=O`, the Potency was 0.126 µM (active).
The figure for `O=C(O)c1cccc(NC(=S)N/N=C/c2cccc(O)c2)c1` is 0.141 µM (active).
Consider `COC(=O)c1ccc(N=NNc2ccc(C(=O)OC)cc2)cc1`, for which the Potency was 0.112 µM (active).
